In the library only some 0.47% were active in any assay of this set; here they are far more common.
AID inh: blocks human AID cytidine deaminase activity; Q9GZX7; AID deamination FRET fluorescence, UDG-coupled, 4 h; Potency, µM (titrated, usually from 115 µM), most hits filed as inhibitors; 91,000 compounds, 0.32% hits; AID 1347428; also: nearly all actives have a fitted effect of over 25% in size
Target sequence (Q9GZX7 whole entry, looked up): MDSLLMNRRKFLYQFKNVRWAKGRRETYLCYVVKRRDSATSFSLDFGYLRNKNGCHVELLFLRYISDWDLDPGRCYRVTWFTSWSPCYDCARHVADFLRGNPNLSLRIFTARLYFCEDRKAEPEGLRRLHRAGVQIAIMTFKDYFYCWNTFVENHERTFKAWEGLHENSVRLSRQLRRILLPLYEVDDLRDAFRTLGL
UDG counterscr: UDG inhibition counter-screen; Potency, µM (top dose mostly 115 µM), inactives show at the highest dose activity change, negative = inhibition, usual class: inhibitors; AID 1347430; FRET deamination/UDG coupled assay, UDG read, 4 h; 91,000 compounds, 0.14% hits; also: nearly all actives have a fitted effect of over 65% in size
The depositor's hits bear a star; i = inactive; ? = inconclusive; [ ] = another dose, or the depositor's remark. Calls follow the shape of the dose curve; as a rule, active = well fitted curve in the direction sought with a large enough effect; inconclusive = small, poorly fitted or top-dose-only effect, or another doubt; inactive = no such curve, though single readings can be large; an effect the other way counts as inactive or inconclusive. % is scaled to controls: 0 for no effect and ±100 for the full control effect; potency is read from the fitted curve at half-maximal effect.

SMILES	AID inh	UDG counterscr
O=C(Cn1cc(S(=O)(=O)N2CCCC2)ccc1=O)c1c[nH]c2ccccc12	i	-1%
c1cc(CNCCCN2CCCCC2)cs1	i	-2%
O=C(Nc1nonc1-c1ccc2c(c1)CCCC2)c1cc(=O)c2ccc(Br)cc2o1	20µM*	16%
O=C1c2c(O)ccc(O)c2C(=O)c2c(NCCNCCO)ccc(NCCNCCO)c21	10µM*	40µM*
CCCOc1ccc(NC(=O)C(CC)CC)c2cccnc12	i	-5%
CC(=O)NCCCCCC(=O)NCC(C)(c1ccccc1)c1ccccc1	i	4%
Cc1cc(C)n(-c2nc3c(c(=O)n(CC(=O)C(C)(C)C)c(=O)n3C)n2C)n1	i	1%
Cc1nc2n(c(=O)c1C)CN(Cc1cccnc1)CN2c1ccc(Cl)cc1Cl	i	1%
C[C@H](NC(=O)C(=O)Nc1cccc2[nH]ccc12)c1ccccc1	i	-20%
CC1Sc2ccc(C(=O)NNC(=O)CSc3cccc4cccnc34)cc2NC1=O (stereo unspecified)	22µM*	0%
COc1ccccc1NC(=O)C1CCN(c2nccnc2Sc2ccc(C)cc2)CC1	i	?
CC(C)Cc1ccc(S(=O)(=O)N2CCC(c3ccncc3)CC2)cc1	35µM*	-9%
OCCNc1nc(Nc2ccccc2)nc2nccnc12	i	3%
C=CC(=O)OCCSc1nc(N2CCOCC2)nc(N2CCOCC2)n1	i	0%
COc1cccc(-c2nn(C)c3sc(C(=O)NCc4ccc(C)cc4)cc23)c1	?	89µM*
N[C@@H](CCC(=O)N[C@H](CSN=O)C(=O)NCC(=O)O)C(=O)O	i	-12%
O=C(C1CC1)N(Cc1ccc2c(c1)CN(S(=O)(=O)c1ccc(F)c(F)c1)CCO2)c1ccccc1	?	89µM*
NC(=O)COc1cccc(C2CC(=O)Nc3nc(N4CCCCC4)sc32)c1 (stereo unspecified)	28µM*	-17%
COc1cc(C2CC(=O)Nc3ccsc32)ccc1OCC(N)=O (stereo unspecified)	i	8%
Cc1[nH]c2ccccc2c1C(c1ccc(Cl)cc1)c1c(C)[nH]c2ccccc12	i	-13%
COCCn1cc(C(=O)NCCc2c(C)cc(C)cc2C)ccc1=O	i	-2%
CCNC(=O)NC(=O)COC(=O)c1ccc(COc2ccc3c(C)cc(=O)oc3c2)cc1	i	1%
COc1ccc(CCN2CCC(CNC(=O)c3cnn(-c4cccc(Cl)c4)c3C3CCN(C(=O)OC(C)(C)C)CC3)CC2)cc1	35µM*	-17%
N#CCCN1CCN(C(C(=O)O)c2cn(CCC(=O)O)c3ccc(Br)cc23)CC1 (stereo unspecified)	i	5%
O=C(c1cc2ccc3cccnc3c2[nH]1)N1CCN(c2ccc(Cl)cc2)CC1	i	-5%
SMILES	AID inh	UDG counterscr
CC1CCCCN1C(=O)CSc1nc2ccccc2nc1Cc1ccccc1 (stereo unspecified)	50µM*	-19%
COc1ccc2cc(C(=O)Nc3ccc(Nc4ccccc4)cc3)[nH]c2c1	i	5%
COc1ccc(NC(=O)CC2Nc3ccccc3NC2=O)cc1 (stereo unspecified)	i	-8%
COc1ccc(-c2nn(C)c3sc(C(=O)N4CCN(c5ccccc5F)CC4)cc23)cc1OC	?	89µM*
O=C(CCNc1nc(Cl)nc2nc[nH]c12)NC1CC1	i	-11%
Cc1ccc2[nH]cc(C(C(=O)O)N3CCN(Cc4cccc(Cl)c4)CC3)c2c1 (stereo unspecified)	i	-8%
Cn1c(C=C(C#N)C#N)ccc1-c1cc(Cl)ccc1Cl	i	-11%
C=Cc1ccc(CSc2nc(-c3ccc(C)cc3)nc3c2Cc2c(CO)cnc(C)c2O3)cc1	32µM*	6%
Cc1ccc(C)c(-c2ccc(=O)n(Cc3ccc(F)cc3Cl)n2)c1	32µM*	?
CC(C)(C)c1ccc(C(=O)NCC(c2cccs2)S(=O)(=O)c2ccc(F)cc2)cc1 (stereo unspecified)	i	79µM*
CCn1cc2nc(SCc3cccc(Cl)c3)n(Cc3ccc(C)cc3)c(=O)c2n1	i	-16%
NC(=S)NCc1ccc(F)cc1	i	-1%
Cc1ccc(/C=C/c2onc(C)c2S(=O)(=O)N2CCC(C(=O)N3CCC(N(C)C(C)C)CC3)CC2)cc1	45µM*	-20%
COc1ccc(NC(=O)COc2ccc(C(C)C)cc2)c2cccnc12	i	-4%
O=C(CCc1ncc(-c2ccccc2Cl)o1)N1CCN(S(=O)(=O)c2ccccc2Cl)CC1	i	-3%
CCCCN(CC)CCNC(=O)c1cc2c(-c3ccc(Cl)cc3)nn(C)c2s1	89µM*	-29%
NNCCc1ccccc1	45µM*	32µM*
CCCCC(=O)Nc1oc2c(C)cccc2c(=O)c1-c1ccccc1	i	79µM*
COc1cc(/C=C(/C#N)c2ccccc2)ccc1OCCOc1ccccc1	i	-11%
Cc1ccc(-c2noc(CN(C(=O)COc3cc(C)cc(C)c3C)C(C)C)n2)cc1	79µM*	-19%
CCCCNC(=S)NC1CCCCC1	i	1%
Brc1c(Br)c(Br)c2n[nH]nc2c1Br	40µM*	7%
CCOc1ccc(NC(=O)C(CC)Oc2ccc(F)cc2)c2cccnc12 (stereo unspecified)	i	4%
O=C(CCn1c(=O)oc2cc(S(=O)(=O)N3CCCC3)ccc21)Nc1ccc(OC(F)(F)F)cc1	i	-11%
Cc1ccc(CSC2=Nc3ccccc3C3=NC(CC(=O)NC4CCCCC4)C(=O)N23)c(C)c1 (stereo unspecified)	i	10%
SMILES	AID inh	UDG counterscr
Cc1ccccc1C1/C(=C(\O)c2ccccc2F)C(=O)C(=O)N1c1ccc(CC(=O)O)cc1 (stereo unspecified)	i	3%
COc1ccc(CCNC(=O)Cn2c(=O)c3cccn3c3ccccc32)cc1OC	i	0%[57.5 µM]
COC(=O)c1cc(CNC(=O)Nn2cnc3ccccc32)ccc1OC	i	2%
CN(CCCNc1ccccc1)c1nc(-c2ccncc2)nc2ccccc12	?	-7%
Nc1ccccc1C(=O)NCCc1ccccc1	i	-1%
O=C(c1n[nH]c(=O)c2ccccc12)N1CCN(S(=O)(=O)c2ccccc2)CC1	i	2%
O=C(Cn1c(NCc2ccccc2)nc2ccccc21)N1CCN(c2ccccc2)CC1	i	-9%
CCNc1c(NC(=O)Nc2cc(OC)cc(OC)c2)c(=O)oc2ccccc12	i	28%
Cc1oc(-c2ccc(Cl)cc2)nc1CN1CCCC(C(=O)NCc2ccccc2)C1 (stereo unspecified)	i	89µM*
CCn1cc(C(=O)N2CCN(c3cc(Cl)ccc3C)CC2)c2cc(OC)c(OC)cc2c1=O	i	-9%
C/C(=N\O)c1cc2cc(Br)cc(Br)c2oc1=O	i	-1%
CCN(CC)CCCNC(=O)c1oc2c(c1C)-c1nn(Cc3ccc(Cl)cc3)cc1CC2	i	-12%[57.5 µM]
CCCCc1nc(CN2CCN(c3cccc(F)c3C#N)CC2)no1	?	89µM*
CCC(Sc1nc2c(sc3ccccc32)c(=O)n1CCc1ccc(OC)c(OC)c1)C(=O)N(CC)CC (stereo unspecified)	32µM*	-18%
COC(=O)c1c(C)sc2c1OC(N)=C(C#N)C21C(=O)N(Cc2cccc(F)c2)c2ccccc21 (stereo unspecified)	i	-18%
